INS promoter inh: TRM-6 insulin promoter activity inhibition. TRM-6 cells (human fetal islet line), insulin promoter-eGFP reporter, imaging; reporter expression induced with tamoxifen. inhibition, % at 2 µM. 0.9% of 130,000 active;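 active = inhibition above the mean plus 3 SD, with well images judged a real hit on visual review, cut at about 60% in these data, passing the limit was not always enough; inconclusive = inhibition over the cutoff but images rejected on review; inactive = inhibition not above the cutoff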
L major viab: reduces viability of Leishmania major promastigotes; resazurin fluorescence viability; inhibition, % at 10 µM; 9% of 200,000 active; in the data active = inhibition above about 50%;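 note: promastigotes grown with compound for 44 hours at 28 °C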
HCT116 PTEN-null: suppresses growth of cells with PTEN deletion. HCT116 PTEN-null viability, CellTiter-Glo, 60 h; hits give low values. viability, % at 10 µM. 1.2% of 140,000 active. AID 827;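 active = viability at or below a set limit, 4 SD under the median of all tested compounds, cut at about 3.7% in these data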;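 note: PTEN knockout HCT116 line with beta catenin targeted HCT116 as companion control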
Autophagy mod: alters autophagy in cells; MEF GFP-LC3 puncta imaging; test concentration mostly 10 µM; calls only at 10 µM (by protocol); 0.98% of 190,000 active; AID 463193;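 active = percentage of spot-positive cells more than 3 SD above its plate mean, without a fluorescence outlier flag or 80% toxicity; inconclusive = no clear call, values can overlap the other calls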;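 note: spot-positive cell cutoff set from DMSO-treated cells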
Ins promoter up: MIN6 insulin promoter up-regulation; MIN6 insulin promoter-GFP reporter, high-content imaging; hits give high values; 0.3% of 190,000 active; z-score at 5 µM;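 active = z-score above 3 at 5 µM with at least 500 cells counted in the well; inconclusive = wells under 500 cells, flagged as cytotoxic or low count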
HCT116 bCat-KO: beta-catenin-lacking colon tumor cell growth suppression; viability, % at 10 µM; AID 818; 1.5% of 140,000 active; HCT116 beta-catenin knockout viability, CellTiter-Glo, 60 h; hits give low values;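 active = viability at or under a set limit, the compound median less 4 SD, cut at about 6% in these data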;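 note: 0% = Hyamine 1622 control at 20 µM and 100% = untreated cell control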
Starred values were filed as active, the others as inactive; i = inactive; u = inconclusive; x = no result shown; + = active, no number. A selection: hits, their analogues and other compounds. The true share with any hit is near 9.6%.

SMILES	INS promoter inh	L major viab	HCT116 PTEN-null	Autophagy mod	Ins promoter up	HCT116 bCat-KO
CC1(C)CC(=O)C2=C(C1)Nc1cc3c(cc1C2c1ccc(F)cc1)OCO3 (centres undefined)	-100	100*	86	i	0.97	86
CN(C)CCCOC(=O)c1ccccc1	-327	-3	104	i	x	102
Fc1ccc(-n2cc(CNCCc3ccncc3)c(-c3ccccc3Cl)n2)cc1	-65	64*	x	i	x	x
O=C(/C=C/c1cccc(Cl)c1)NCc1ccncc1	36	-4	95	i	0.11	95
COC(=O)c1c(C)[nH]c(C(=O)OCC(=O)N2c3ccccc3NC(=O)C2(C)C)c1C	-53	34	85	i	-0.83	87
Cc1cccc(OCC(O)Cn2c(=N)n(CCN3CCCCC3)c3ccccc32)c1 (centres undefined)	-100	100*	1.5*	+	-1.2	1.9*
O=C(CN1CCCCCC1)N/N=C/c1cccc(Cl)c1Cl	-208	62*	94	i	0.01	89
CCOC(=O)C1(Cc2ccccc2C(F)(F)F)CCN(C(=O)c2cc(C(C)=O)n[nH]2)CC1	x	6	x	i	x	x
CCN(CC)CCCNC(=O)CSc1nc2c(c(C(F)(F)F)n1)CCc1ccccc1-2	x	60*	x	i	-0.13	x
O=C(Nc1cccc(Cl)c1N1CCOCC1)c1ccc([N+](=O)[O-])o1	x	x	x	x	0.45	x
COc1ccc(N2CCN(C(=O)CSc3nnc4c5cc(C)ccc5n(C)c4n3)CC2)cc1	x	12	82	i	-0.12	96
CCCC1=Nc2cc(C(=O)NCCCOCC)ccc2Sc2ccccc21	-16	18	12	i	-1.1	20
C=CCNC(=O)/C(C#N)=C/c1cc(Br)ccc1OC	x	16	x	i	x	x
Cc1nnsc1-c1nnc(SCC(=O)c2ccc(C#N)cc2)n1C1CC1	x	x	x	x	0.87	x
NNC(=O)c1cc2ccccc2cc1O	49	64*	23	i	0.14	27
CC(C)(C)NCCOc1ccc(Br)cc1	4	95*	91	i	x	82
Cc1ccccc1C(=O)OC(C)CN1CCOCC1 (centres undefined)	x	-7	x	i	-0.35	x
Cc1ccc(C2C3=C(CC(C)(C)CC3=O)Nc3onc(C)c32)cc1 (centres undefined)	50	53*	79	i	0.62	81
C1=CC2CC1CC2CN1CCN(c2ccccc2)CC1 (centres undefined)	x	85*	85	i	x	80
CCO[C@H]1OC(C(=O)NC2CC2)=C[C@@H](c2ccc(C(F)(F)F)cc2)[C@@H]1CCCO	x	-5	x	i	-1	x
C=CCN(CC=C)c1cnn(-c2nc3ccccc3[nH]2)c(=O)c1Cl	-3	65*	87	i	x	94
CCc1ccccc1NC(=O)CN(C)C(=O)Cn1ncc(Cl)c(Cl)c1=O	-223	44	1.8*	i	u	1.8*
COc1ccc(OC)c(S(=O)(=O)N2CCC(C(=O)NCCC3=CCCCC3)CC2)c1	x	-3	84	i	-0.29	85
Cc1cc(NC(=O)CCC(=O)N(C2CC2)C2(C(=O)NC3CCCC3)CCC(C)CC2)no1 (centres undefined)	-73	4	109	i	0.05	91
O=C(CSc1ncnc2sc3c(c12)CCCC3)c1ccco1	39	2	99	i	-0.83	96
SMILES	INS promoter inh	L major viab	HCT116 PTEN-null	Autophagy mod	Ins promoter up	HCT116 bCat-KO
Cc1ccccc1N1C(=O)C(Oc2ccc(Cl)cc2)C1CNCCCOC(C)C (centres undefined)	-10	93*	50	i	-0.39	54
O=C(Cn1nc(C(F)(F)F)c2c1CCC2)N1CCN(c2ccccc2)CC1	-14	13	90	i	0.71	91
CCOc1ccc(S(=O)(=O)NCCN2CCOCC2)c2ccccc12	x	96*	83	i	-0.81	102
CCCCC(=Nc1ccc(N)cc1)C1=C(O)C(C(=O)OC)C(C)(C)CC1=O (centres undefined)	-30	68*	106	i	0.15	95
CCCC(=O)Nc1nnc(SCC(=O)Nc2ccc3c(c2)OCCO3)s1	43	-3	x	i	0.01	x
CC(C)CNC(=S)Nc1ccccc1F	19	3	109	i	0.87	86
Cc1cc(-c2n[nH]c(=S)n2/N=C/c2cccc(O)c2)n[nH]1	x	x	x	x	0.09	x
C#CC1(NC(=O)NC(=O)c2c(F)cccc2F)CCCCC1	x	x	x	x	0.62	x
CCOC(=O)COn1c(=O)c[n+]([O-])c2ccccc21	100*	1	90	i	-1	84
CCOC(=O)c1c(-c2ccccc2)cn2c(C)cc(C)nc12	x	6	x	i	-0.5	x
O=C(c1ccc([N+](=O)[O-])cc1)N1CCSC1c1ccccc1 (centres undefined)	x	4	96	i	0.09	100
COCc1cc(=O)n2[nH]c(-c3cccc(Br)c3)cc2n1	x	100*	84	i	0.62	85
C=CCN1C(=O)c2cccc3c(N4CCCCC4)ccc(c23)C1=O	i	5	x	i	x	x
CC(=O)N(C(C)=O)n1c(/C=C/c2cccc([N+](=O)[O-])c2)nc2ccccc2c1=O	14	14	x	i	-0.18	x
N#Cc1c(N)n(CCc2ccc(F)cc2)c2nc3ccccc3nc12	-20	15	94	i	-0.08	87
CC(C)c1ccc2[nH]c(O)c(N=NC(=O)c3cccc(S(=O)(=O)Nc4ccccc4Cl)c3)c2c1	57	1	20	i	0.81	24
CCN(Cc1ccccc1)c1ccc(/C=N/N=C(N)N)cc1	-27	100*	1.7*	i	x	1.4*
CCOC(=O)N1CCc2c(sc(NC(=O)CN3CCOCC3)c2C(=O)Nc2ccccc2)C1	x	4	x	+	0.04	x
CC(C)N1C/C(=C/c2cccnc2)C(=O)/C(=C/c2cccnc2)C1	-58	100*	58	i	-0.12	52
CNCc1cc(Br)c(OCC(=O)Nc2ccccc2OC)c(OC)c1	-24	100*	x	i	-0.32	x
O=[N+]([O-])c1ccc(NCCNS(=O)(=O)c2ccccc2)cc1	x	-1	x	i	0.61	x
CC(C)C(=O)N1CCC(CN=Cc2c(O)n(C3CCCCC3)c(=O)n(C3CCCCC3)c2=O)CC1	36	100*	32	i	-0.26	19
C#CCOCCOCCOCCNc1nc(N2CCN(C(=O)[C@H]([C@@H](C)CC)n3cc(CCCN=C(N)N)nn3)CC2)nc(N2CCN(C(=O)[C@H](CCCCN)n3cc(CCC(=O)O)nn3)CC2)n1	-10	3	103	i	1.1	95
O=C(Nc1ccc(Cl)c(Cl)c1)Nc1ccc([N+](=O)[O-])cn1	x	x	x	x	-0.4	x
CC1(C)C(C=C(Cl)Cl)C1C(=O)Nc1ccc([N+](=O)[O-])cc1 (centres undefined)	12	88*	2.4*	i	0	3.9*
